About 500 (1.3%) of roughly 39,000 compounds were called active. What follows is part of a selection rich in actives, with near analogues and random picks from the rest.

The assay concerns S. aureus RN4220. The experiment in a line: growth inhibition call (relative growth <= 0.2). The settings on record: 50 µM.
For `Cc1ccc(C)c(Cc2cc(Cl)ccc2Cl)c1`, the growth inhibition call was “inactive”. Then `NC(=O)N1C(=O)[C@H]2[C@H](C1=O)[C@H]1C=C(c3ccc(CO)cc3)[C@@H]2[C@@H](C2CC2)N1Cc1cc2c(cc1Br)OCO2`, with “inactive”; and `C[C@H](CO)N1C[C@H](C)[C@H](CN(C)C(=O)c2ccccc2)OCCCC[C@H](C)Oc2ccc(NC(=O)CCC(F)(F)F)cc2C1=O`, with “inactive”. Then `COC1=C2C[C@@H](C)C[C@H](OC)[C@H](O)[C@@H](C)/C=C(\C)[C@H](OC(N)=O)[C@@H](OC)/C=C\C=C(/C)C(=O)NC(=CC1=O)C2=O`, with “inactive”.

With `COc1ccc(S(=O)(=O)Nc2ccc3c(c2)C(=O)N([C@@H](C)CO)C[C@@H](C)[C@H](CN(C)C(=O)Nc2ccc4c(c2)OCO4)OCCCC[C@@H](C)O3)cc1`, the growth inhibition call was “inactive”.

Turning to `CS(=O)(=O)N1CCn2cc(Cn3cncn3)nc2C1`, the growth inhibition call is “inactive”. Then `O=c1[nH]c(=O)n(C2CC(O)C(CO)O2)cc1I` (configuration not stated), with “inactive”. Then `CCCNC(=O)N1C[C@@H](O)COC[C@H]2O[C@@H](CC(=O)N3CCN(C)CC3)CC[C@@H]21`, with “inactive”. Then `C[C@H]1CN([C@@H](C)CO)C(=O)Cc2cc(NS(=O)(=O)c3ccc(Cl)cc3)ccc2O[C@@H]1CN(C)S(=O)(=O)c1cn(C)cn1`, with “inactive”; and `C[C@@H]1CCCCO[C@H](CN(C)C(=O)CCC(F)(F)F)[C@H](C)CN([C@H](C)CO)C(=O)c2cc(NS(=O)(=O)c3cccs3)ccc2O1`, with “inactive”; and `COc1cc(CN)cc(OC)c1OC`, with “inactive”. As for `NCCCC[C@H](NC(=O)[C@@H]1CCCN1C(=O)[C@@H]1CSSC[C@H](N)C(=O)N[C@@H](Cc2ccccc2)C(=O)N[C@@H](Cc2ccccc2)C(=O)NC(CCC(N)=O)C(=O)N[C@@H](CC(N)=O)C(=O)N1)C(=O)NCC(N)=O` (some centres not stated), the growth inhibition call was “inactive”.
